# Laboratory results published in the supplement of paper PMC8728848.
# The sample as a whole holds a higher share of the strongest signals than the screen did.
# B1: Microvirin-2 (Microcystis aeruginosa) (protein)
# chain: MPNFSHTCSSINYDPDSTILSAECQARDGEWLPTELRLSDHIGNIDGELQFGDQNFQETCQDCHLEFGDGEQSVWLVCTCQTMDGEWKSTQILLDSQIDNNDSQLEIGGSMPNFSHTCSSINYDPDSTILSAECQARDGEWLPTELRLSDHIGNIDGELQFGDQNFQETCQDCHLEFGDGEQSVWLVCTCQTMDGEWKSTQILLDSQIDNNDSQLEIG
# Key:
# Assay in all cases: glycan array binding signal (z-score within array); higher = stronger binding
# Conditions in all cases: glycan notation: IUPAC condensed, linker removed
# [1] = molecular target: Fuc(a1-2)Gal(b1-3)GalNAc(b1-4)[Neu5Ac(a2-3)]Gal(b1-4)Glc
# Procedure, shortened: (§1)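 Glycan array data came from 3228 arrays in the Consortium for Functional Glycomics database, and only arrays with an available protein sequence were kept. Glycan names were put into IUPAC-condensed notation, and columns mapping to the same glycan were averaged. The binding signal is a within-array Z-score, averaged across arrays of one protein sequence run at different concentrations or buffers and across linkers. A negative Z-score can be read as non-binding.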
# Fuc(a1-2)Gal(b1-3)GlcNAc = molecular target: Fuc(a1-2)Gal(b1-3)GlcNAc
# Procedure, shortened: as §1
# [2] = molecular target: Fuc(a1-2)Gal(b1-3)GlcNAc(b1-2)Man(a1-3)[Fuc(a1-2)Gal(b1-3)GlcNAc(b1-2)Man(a1-6)]Man(b1-4)GlcNAc(b1-4)GlcNAc
# Procedure, shortened: as §1
# [3] = molecular target: Fuc(a1-2)Gal(b1-3)[Fuc(a1-4)]GlcNAc(b1-3)[Fuc(a1-3)[Gal(b1-4)]GlcNAc(b1-6)]Gal(b1-4)Glc
# Procedure, shortened: as §1
# [4] = molecular target: Fuc(a1-2)[Gal(a1-3)]Gal(b1-3)GlcNAc
# Procedure, shortened: as §1
# [5] = molecular target: Fuc(a1-2)[Gal(a1-3)]Gal(b1-4)GlcNAc(b1-2)Man(a1-3)[Fuc(a1-2)[Gal(a1-3)]Gal(b1-4)GlcNAc(b1-2)Man(a1-6)]Man(b1-4)GlcNAc(b1-4)GlcNAc
# Procedure, shortened: as §1
# [6] = molecular target: Fuc(a1-2)[GalNAc(a1-3)]Gal(b1-4)GlcNAc(b1-2)Man
# Procedure, shortened: as §1
# Fuc(b1-3)GlcNAc = molecular target: Fuc(b1-3)GlcNAc
# Procedure, shortened: as §1
# Gal(b1-3)Gal = molecular target: Gal(b1-3)Gal
# Procedure, shortened: as §1
# [7] = molecular target: Gal(b1-3)[Fuc(a1-4)]GlcNAc(b1-2)Man(a1-3)[Gal(b1-3)[Fuc(a1-4)]GlcNAc(b1-2)Man(a1-6)]Man(b1-4)GlcNAc(b1-4)[Fuc(a1-6)]GlcNAc
# Procedure, shortened: as §1
# Gal(b1-4)Gal = molecular target: Gal(b1-4)Gal
# Procedure, shortened: as §1
# Gal(b1-4)Glc6S = molecular target: Gal(b1-4)Glc6S
# Procedure, shortened: as §1
# Gal(b1-4)GlcNAc = molecular target: Gal(b1-4)GlcNAc
# Procedure, shortened: as §1
# [8] = molecular target: Gal(b1-4)GlcNAc(b1-2)Man(a1-6)[Man(a1-3)]Man(b1-4)GlcNAc(b1-4)GlcNAc
# Procedure, shortened: as §1
# [9] = molecular target: Gal(b1-4)GlcNAc(b1-2)[Gal(b1-4)GlcNAc(b1-6)]Man(a1-6)[Gal(b1-4)GlcNAc(b1-2)Man(a1-3)]Man(b1-4)GlcNAc(b1-4)[Fuc(a1-6)]GlcNAc
# Procedure, shortened: as §1
# [10] = molecular target: Gal(b1-4)GlcNAc(b1-3)Gal(b1-4)GlcNAc(b1-3)GalNAc
# Procedure, shortened: as §1
# Gal6P(b1-4)GlcNAc = molecular target: Gal6P(b1-4)GlcNAc
# Procedure, shortened: as §1
# Gal6S(b1-4)Glc6S = molecular target: Gal6S(b1-4)Glc6S
# Procedure, shortened: as §1
# [11] = molecular target: GalNAc(b1-3)Gal(a1-4)Gal(b1-4)GlcNAc
# Procedure, shortened: as §1
# GlcA(b1-6)Gal = molecular target: GlcA(b1-6)Gal
# Procedure, shortened: as §1
# [12] = molecular target: GlcNAc(a1-4)Gal(b1-4)GlcNAc(b1-3)Gal(b1-4)[Fuc(a1-3)]GlcNAc(b1-3)Gal(b1-4)[Fuc(a1-3)]GlcNAc
# Procedure, shortened: as §1
# [13] = molecular target: GlcNAc(b1-2)[GlcNAc(b1-4)]Man(a1-3)[GlcNAc(b1-2)Man(a1-6)]Man(b1-4)GlcNAc(b1-4)GlcNAc
# Procedure, shortened: as §1
# [14] = molecular target: GlcNAc(b1-2)[GlcNAc(b1-4)]Man(a1-3)[GlcNAc(b1-4)][GlcNAc(b1-2)[GlcNAc(b1-6)]Man(a1-6)]Man(b1-4)GlcNAc(b1-4)GlcNAc
# Procedure, shortened: as §1
# [15] = molecular target: GlcNAc(b1-4)GlcNAc(b1-4)GlcNAc
# Procedure, shortened: as §1
# [16] = molecular target: GlcNAc(b1-4)GlcNAc(b1-4)GlcNAc(b1-4)GlcNAc(b1-4)GlcNAc(b1-4)GlcNAc
# Procedure, shortened: as §1
# [17] = molecular target: Man(a1-2)Man(a1-2)Man(a1-3)Man
# Procedure, shortened: as §1
# [18] = molecular target: Man(a1-2)Man(a1-2)Man(a1-6)[Man(a1-3)]Man
# Procedure, shortened: as §1
# Man(a1-2)Man(a1-3)Man = molecular target: Man(a1-2)Man(a1-3)Man
# Procedure, shortened: as §1
# [19] = molecular target: Man(a1-2)Man(a1-3)[Man(a1-2)Man(a1-6)]Man
# Procedure, shortened: as §1
# [20] = molecular target: Man(a1-2)Man(a1-3)[Man(a1-2)Man(a1-6)]Man(a1-6)[Man(a1-2)Man(a1-2)Man(a1-3)]Man
# Procedure, shortened: as §1
# [21] = molecular target: Man(a1-2)Man(a1-3)[Man(a1-2)Man(a1-6)]Man(a1-6)[Man(a1-2)Man(a1-2)Man(a1-3)]Man(b1-4)GlcNAc(b1-4)GlcNAc
# Procedure, shortened: as §1
# [22] = molecular target: Man(a1-2)Man(a1-3)[Man(a1-6)]Man(a1-6)[Man(a1-2)Man(a1-3)]Man(b1-4)GlcNAc(b1-4)GlcNAc
# Procedure, shortened: as §1
# [23] = molecular target: Man(a1-2)Man(a1-6)[Man(a1-3)]Man(a1-6)[Man(a1-2)Man(a1-2)Man(a1-3)]Man
# Procedure, shortened: as §1
# [24] = molecular target: Man(a1-2)Man(a1-6)[Man(a1-3)]Man(a1-6)[Man(a1-2)Man(a1-2)Man(a1-3)]Man(b1-4)GlcNAc(b1-4)GlcNAc
# Procedure, shortened: as §1
# [25] = molecular target: Man(a1-3)[Man(a1-6)]Man(a1-6)[Man(a1-2)Man(a1-3)]Man(b1-4)GlcNAc(b1-4)GlcNAc
# Procedure, shortened: as §1
# [26] = molecular target: Neu5Ac(a2-6)Gal(b1-4)GlcNAc(b1-2)Man(a1-3)[Gal(b1-4)GlcNAc(b1-2)Man(a1-6)]Man(b1-4)GlcNAc(b1-4)GlcNAc
# Procedure, shortened: as §1
# [27] = molecular target: Neu5Ac(a2-6)Gal(b1-4)GlcNAc(b1-2)Man(a1-6)[Man(a1-3)]Man(b1-4)GlcNAc(b1-4)GlcNAc
# Procedure, shortened: as §1
# [28] = molecular target: Neu5Ac(a2-6)Gal(b1-4)GlcNAc(b1-3)Gal(b1-3)GlcNAc
# Procedure, shortened: as §1
# [29] = molecular target: Neu5Ac(a2-6)Gal(b1-4)GlcNAc(b1-6)[Gal(b1-3)]GalNAc
# Procedure, shortened: as §1
# [30] = molecular target: Neu5Ac(a2-6)Gal(b1-4)GlcNAc6S
# Procedure, shortened: as §1
# Neu5Ac(a2-6)GalNAc = molecular target: Neu5Ac(a2-6)GalNAc
# Procedure, shortened: as §1
# [31] = molecular target: Neu5Ac(a2-6)GlcNAc(b1-4)GlcNAc
# Procedure, shortened: as §1
# Neu5Gc(a2-3)Gal(b1-4)Glc = molecular target: Neu5Gc(a2-3)Gal(b1-4)Glc
# Procedure, shortened: as §1
binder,measurement,setting,value
B1,glycan array binding signal (z-score),[1],-0.133
same,glycan array binding signal (z-score),Fuc(a1-2)Gal(b1-3)GlcNAc,-0.139
same,glycan array binding signal (z-score),[2],0.021
same,glycan array binding signal (z-score),[3],-0.137
same,glycan array binding signal (z-score),[4],-0.138
same,glycan array binding signal (z-score),[5],-0.113
same,glycan array binding signal (z-score),[6],-0.138
same,glycan array binding signal (z-score),Fuc(b1-3)GlcNAc,-0.137
same,glycan array binding signal (z-score),Gal(b1-3)Gal,-0.144
same,glycan array binding signal (z-score),[7],0.648
same,glycan array binding signal (z-score),Gal(b1-4)Gal,-0.143
same,glycan array binding signal (z-score),Gal(b1-4)Glc6S,-0.134
same,glycan array binding signal (z-score),Gal(b1-4)GlcNAc,-0.131
same,glycan array binding signal (z-score),[8],-0.141
same,glycan array binding signal (z-score),[9],-0.131
same,glycan array binding signal (z-score),[10],0.024
same,glycan array binding signal (z-score),Gal6P(b1-4)GlcNAc,-0.134
same,glycan array binding signal (z-score),Gal6S(b1-4)Glc6S,-0.128
same,glycan array binding signal (z-score),[11],-0.131
same,glycan array binding signal (z-score),GlcA(b1-6)Gal,-0.139
same,glycan array binding signal (z-score),[12],-0.031
same,glycan array binding signal (z-score),[13],-0.139
same,glycan array binding signal (z-score),[14],-0.141
same,glycan array binding signal (z-score),[15],-0.14
same,glycan array binding signal (z-score),[16],-0.135
same,glycan array binding signal (z-score),[17],5.28
same,glycan array binding signal (z-score),[18],9.44
same,glycan array binding signal (z-score),Man(a1-2)Man(a1-3)Man,4.43
same,glycan array binding signal (z-score),[19],7.03
same,glycan array binding signal (z-score),[20],6.69
same,glycan array binding signal (z-score),[21],3.1
same,glycan array binding signal (z-score),[22],5.79
same,glycan array binding signal (z-score),[23],6.04
same,glycan array binding signal (z-score),[24],13.3
same,glycan array binding signal (z-score),[25],7.25
same,glycan array binding signal (z-score),[26],-0.142
same,glycan array binding signal (z-score),[27],-0.143
same,glycan array binding signal (z-score),[28],-0.123
same,glycan array binding signal (z-score),[29],-0.107
same,glycan array binding signal (z-score),[30],-0.142
same,glycan array binding signal (z-score),Neu5Ac(a2-6)GalNAc,-0.133
same,glycan array binding signal (z-score),[31],-0.135
same,glycan array binding signal (z-score),Neu5Gc(a2-3)Gal(b1-4)Glc,-0.12
